# Compounds with a hit are over-represented: about 3.5% of the library has one in this group of screens.
# TEAD-YAP block: TEAD-YAP interaction inhibition | HEK-TIYL cells, TEAD-Gal4/YAP UAS-luciferase luminescence | AID 1259422 | 1.4% of 640,000 active | inhibition, % at 9.12 µM; in the data active = inhibition above about 32%;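 note: 0% = median of test compound wells and 100% = reference inhibitor wells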
# GPR151 ag: activates the human receptor GPR151 | Q8TDV0 | PathHunter beta-arrestin GPR151 cells, luminescence | activation, % at 11.2 µM | 1% of 650,000 active | AID 1508602; in the data active = activation above about 4.9%;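 note: 0% = median of compound wells and 100% = cells with positive control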
# FBW7 act: activators of human E3 ligase FBW7; 0.13% of 650,000 active; AlphaScreen FBW7–phospho-cyclin E peptide binding, activator screen; Q969H0; normalized activity (activation), % at 26.1 µM; AID 1259310; in the data active = normalized activity above about 1.9%;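 note: purified mutant Fbw7 with reduced substrate affinity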
# Target sequence (Q969H0 whole entry, looked up): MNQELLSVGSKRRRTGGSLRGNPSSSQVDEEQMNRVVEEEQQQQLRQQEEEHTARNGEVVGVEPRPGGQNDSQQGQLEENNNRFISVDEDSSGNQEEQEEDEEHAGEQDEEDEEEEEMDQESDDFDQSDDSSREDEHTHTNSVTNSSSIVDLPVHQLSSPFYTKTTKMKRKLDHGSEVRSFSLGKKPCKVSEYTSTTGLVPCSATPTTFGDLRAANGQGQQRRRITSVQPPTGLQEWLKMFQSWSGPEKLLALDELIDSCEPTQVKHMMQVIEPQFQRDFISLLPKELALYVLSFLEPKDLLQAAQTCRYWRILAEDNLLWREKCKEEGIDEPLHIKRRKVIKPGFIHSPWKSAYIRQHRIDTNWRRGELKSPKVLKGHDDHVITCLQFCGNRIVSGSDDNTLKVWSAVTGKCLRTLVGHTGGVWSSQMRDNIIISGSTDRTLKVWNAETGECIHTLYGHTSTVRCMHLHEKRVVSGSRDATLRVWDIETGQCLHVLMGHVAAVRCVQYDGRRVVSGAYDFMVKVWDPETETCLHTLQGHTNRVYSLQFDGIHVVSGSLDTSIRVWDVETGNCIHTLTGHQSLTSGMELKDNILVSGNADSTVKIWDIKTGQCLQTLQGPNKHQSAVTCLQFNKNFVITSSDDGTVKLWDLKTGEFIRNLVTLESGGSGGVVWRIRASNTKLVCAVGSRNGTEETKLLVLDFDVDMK
# MITF primary: inhibitors of human MITF. O75030. AlphaScreen MITF homodimerization, bead proximity signal. inhibition, % at 2.6 µM. 0.91% of 650,000 active. AID 1259374; in the data active = inhibition above about 50%;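 note: 0% = vehicle wells with protein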
# GPR151 confirm: human GPR151 activation, confirmation screen. shares compounds with GPR151 ag. GPR151 PathHunter beta-arrestin cells, luminescence, 90 min; % of EA-reagent control over plate median. activation, % at 11.2 µM. 6,700 tested, under 10 active. AID 1508609;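 active = mean percent activation across replicates above the confirmation screen cutoff of 4.91%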
# GPR119 counter: GPR119 activation, counter-screen for GPR151 activators | shares compounds with GPR151 ag | GPR119 PathHunter beta-arrestin cells, luminescence, 90 min; 0 = compound-well median, 100 = enzyme-acceptor control | activation, % at 11.2 µM | 0.3% of 6,700 active | AID 1508611;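 active = mean percent activation in the counterscreen above 29.09%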;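 note: counterscreen on off-target GPR119 to flag nonselective hits from the GPR151 activator screen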
# * = called active by the depositor; nt = not tested or not shown; ! = a repeat was not active.
SMILES,TEAD-YAP block,GPR151 ag,FBW7 act,MITF primary,GPR151 confirm,GPR119 counter
S=C1Nc2ccccc2C2CC=NN12 (centres undefined),4,5.7*,0,5,-1,-2
O=C(Cn1c(-c2ccccn2)nc2ccccc21)N1CCCCC1,2,-3,1,1,nt,nt
CC1CCN(c2nc(N3CCOCC3)nc(N3CCOCC3)n2)CC1,8,8.9*,0,8,0,-2
COc1ccc(/C=c2\sc3nc(-c4ccco4)nn3c2=O)c(OC)c1,1,1,-1,-1,nt,nt
Cc1ccc(C(=O)N/N=C\C(Br)=C\c2ccccc2)cn1,-19,5.8*,0,-4,0,-1
CCN(CC)CCN1C(=O)C(O)=C(C(=O)c2cc3ccccc3o2)C1c1ccc(C)o1 (centres undefined),-7,6.1*,0,-20,0,-6
O=C(CCC(=O)OCC(Cl)=C(Cl)Cl)Nc1ccc(Cl)cc1,3,-1,0,-4,nt,nt
O=C(C1c2ccccc2Oc2ccccc21)N1CCN=C1SCc1cccnc1,15,-1,1,10,nt,nt
O=c1oc2ccc(Cl)cc2cc1-c1nnc(-c2ccccc2Cl)o1,-1,5.6*,0,2,0,-12
COC(=O)c1ccccc1NC(=O)C(C)C,9,5.3*,1,-1,0,-11
CC(=O)Nc1ccc(Nc2ccnc(Nc3ccncn3)n2)cc1,-16,4,0,10,nt,nt
O=C(Cc1ccccc1)NS(=O)(=O)c1ccc(N=NN2CCCCC2)cc1,2,7.3*,0,-1,1,8
COc1cc(OC)cc(C(=O)NC(C(=O)NCCc2ccccn2)C(C)C)c1 (centres undefined),-1,-2,0,3,nt,nt
CCOc1cc(C=C2C(=O)NC(=O)NC2=O)cc(Br)c1O,1,0,0,7,nt,nt
CCn1nc(C)c(CN2CCC3(CC2)c2ccccc2[C@@H](NC(=O)C(C)C)[C@@H]3OC)c1C,-2,0,0,2,nt,nt
COc1ccc(OCC(=O)Nc2ccccc2CO)cc1,-15,9.2*,0,3,0,-4
O=C(NN1C(=O)C2C(c3ccccc3)C=CC(c3ccccc3)C2C1=O)c1ccncc1 (centres undefined),8,6.1*,0,-20,0,-5
c1ccc(CNc2cc(Nc3ccncc3)ncn2)cc1,-1,5.4*,0,-5,0,1
CCc1ccc(NS(=O)(=O)c2c[nH]c3ccc([N+](=O)[O-])cc23)cc1,-3,0,0,0,nt,nt
CCCCOC(=S)SCc1ccc(Cl)s1,3,6.4*,0,4,0,-3
C/C(=N\Nc1ccc(C(F)(F)F)cc1[N+](=O)[O-])C1CC1,7,4,0,8,nt,nt
NS(=O)(=O)c1ccc(NC(=O)CSc2nc3cc(Cl)ccc3s2)cc1,-5,6.1*,0,2,0,20
COc1c(C)cccc1C(=O)Nc1cccc(-c2nc3ncccc3o2)c1,-10,7.4*,0,-4,0,5
COC(=O)c1ccccc1NC(=O)CN(c1ccc(F)c(Cl)c1)S(C)(=O)=O,5,13*,0,8,-2,31*
CCOC(=O)/C(N=Nc1sc(C(=O)OCC)c(C)c1C(=O)OCC)=C(\O)CCl,-5,6.7*,0,3,1,-3
SMILES,TEAD-YAP block,GPR151 ag,FBW7 act,MITF primary,GPR151 confirm,GPR119 counter
COCCNC(=O)/C(C#N)=C/C1=C(N2CCOCC2)C(=C\c2ccccc2)/CC1,9,2,-1,9,nt,nt
Nc1ccc(Oc2ccc(Cl)c3ccccc23)c(Cl)c1,2,11*,0,4,0,7
Clc1ccc(CSc2nnnn2-c2ccccc2)cc1,-5,-1,0,9,nt,nt
CCOC(=O)c1cnn(-c2nc3ccccc3s2)c1N,13,-1,0,-6,nt,nt
CC(=O)NS(=O)(=O)c1ccc(NC(=S)NC(=O)c2ccc(C(C)C)cc2)cc1,-1,2,0,-2,nt,nt
COc1ccc(/C=N/NC(=O)COc2c(F)cc(Br)cc2F)cc1OC,-4,3,0,16,nt,nt
COCC(=O)Nc1cnn(-c2cccc(C(=O)N(C)Cc3n[nH]c4c3CCCC4)c2)c1,1,1,0,0,nt,nt
COc1cc(/C=C(\C#N)c2ccc([N+](=O)[O-])cc2)ccc1O,5,1,0,-14,nt,nt
CCN=c1scc(-c2ccc(F)cc2)n1/N=C/c1ccccn1,-86,-1,0,12,nt,nt
CSc1nnc(-c2ccco2)n1-c1ccccc1,-3,5.1*,0,3,1,13
Fc1ccc(-c2[nH]ncc2CCN2CCOCC2)cc1,10,9.9*,0,0,1,6
CC(C)NC(=O)CN1C(=O)COc2ccc(C(C)(C)C)cc21,-5,5.8*,0,1,0,8
O=C(CSc1nc(=O)n(CC2CCCO2)c2c1CCCC2)Nc1cccc2ccccc12 (centres undefined),0,-2,0,-7,nt,nt
C[n+]1cccc(C(=O)Nc2ccccc2)c1,-1,5.4*,0,17,-1,-8
COc1ccc([N+](=O)[O-])cc1NC(=O)c1cnc(N2CCN(c3ccccn3)CC2)c2ccccc12,-6,0,0,14,nt,nt
Cc1cc(C(=O)CSc2nnc3ccccn23)c(C)n1-c1ccc(Br)cc1,-68,-1,0,1,nt,nt
COc1cccc(N2CC(C(=O)Oc3ccc4ccccc4c3)CC2=O)c1 (centres undefined),-8,7.3*,0,3,0,-1
CC(C)CC1NC(=O)N(CC(=O)Nc2cccc(I)c2)C1=O (centres undefined),0,8.8*,0,-4,1,5
CCN1C(=O)/C(=C\C(C)=C\c2ccco2)SC1=S,-6,0,0,18,nt,nt
O=C(c1cccc(Br)c1)N1CCN(c2ccc([N+](=O)[O-])c(NCCc3ccccc3)c2)CC1,9,2,0,-3,nt,nt
COCc1c(C(=O)N/N=C\c2ccccc2OC)nnn1-c1nonc1N,1,5.1*,0,12,-1,-6
O=C(Nc1ccc2ccccc2c1)c1scc2c1CCCC2,25,-3,0,-23,nt,nt
O=C(NCc1ccc(N2CCCC2=O)cc1)c1cn(Cc2ccccc2)nn1,-1,7.4*,0,9,1,7
O=C(CCN1N=C(c2ccccc2)CCC1=O)NCc1ccc2c(c1)OCO2,8,7.2*,0,-1,0,-5
CCn1c(=N)n(CC(=O)c2ccc(C)cc2)c2ccccc21,-17,-1,1,7,nt,nt

# High-throughput results as filed in PubChem.
